Here are results for seven sequences from the supplement of paper PMC6555819.

Common to all, as to assay: PBM binding z-score (relative to random genomic background probes); higher = stronger binding; sequences stand for … in GC…GCGATTGACAGCGTAGAATGAAGG
Assay [1] relates to FXR:RXRa (NR concentration 270 nM, RXRa partner concentration 90 nM). In outline:
(§1)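 Binding z-scores take random background probes as their reference. They come from custom Agilent 4×180K protein-binding microarrays incubated 1 h with ligand-free nuclear receptor dimers, with antibodies against each partner (one per run) detecting binding. Scanned fluorescence was regression-normalized.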

Assay [2] has as its system LXRa:RXRa (NR concentration 270 nM, RXRa partner concentration 90 nM). In outline: as §1
The subject of assay [3] is LXRa homodimer (NR concentration 270 nM). In a few lines:
as §1

The test system of assay [4] is LXRb:RXRa (NR concentration 270 nM, RXRa partner concentration 90 nM). In a few lines: as §1
For assay [5], the system named is LXRb homodimer (NR concentration 270 nM). In outline: as §1
The subject of assay [6] is PPARa:RXRa (NR concentration 270 nM, RXRa partner concentration 90 nM). In outline:
as §1

Assay [7] has as its system PPARg:RXRa (NR concentration 180 nM, RXRa partner concentration 90 nM). In outline: as §1
Assay [8] relates to PPARg:RXRa 270nM:90nM, anti-RXR (NR concentration 270 nM, RXRa partner concentration 90 nM). In outline:
as §1

The subject of assay [9] is PPARg:RXRa 30nM:10nM, anti-RXR (NR concentration 30 nM, RXRa partner concentration 10 nM). In outline: as §1
Assay [10] has as its system PPARg:RXRa 90nM:30nM, anti-RXR (NR concentration 90 nM, RXRa partner concentration 30 nM). In outline:
as §1

Assay [11] has as its system PPARg:RXRa DBDmut IVT, anti-RXR (DBD mutation: RXRa K156A/R161A, NR concentration 270 nM, RXRa partner concentration 90 nM). In outline: as §1
Assay [12] deals with PPARg:RXRa IVT, anti-PPARg (NR concentration 270 nM, RXRa partner concentration 90 nM). In outline:
as §1

Assay [13] concerns PPARg DBDmut:RXRa IVT, anti-PPARg (DBD mutation: PPARg1 K132A/R137A, NR concentration 270 nM, RXRa partner concentration 90 nM). In outline: as §1
For assay [14], the system named is PPARg DBDmut IVT, anti-PPARg (DBD mutation: PPARg1 K132A/R137A, NR concentration 270 nM). In a few lines:
as §1

Assay [15] concerns PPARg homodimer (NR concentration 180 nM). In a few lines: as §1
For assay [16], the system named is PXR:RXRa (NR concentration 270 nM, RXRa partner concentration 90 nM). In a few lines:
as §1

In assay [17] the test system is PXR homodimer (NR concentration 270 nM). In outline: as §1
In assay [18] the test system is RARa:RXR (NR concentration 270 nM, RXRa partner concentration 90 nM). In a few lines:
as §1

Assay [19] concerns RARa homodimer (NR concentration 270 nM). In a few lines: as §1
Assay [20] deals with RARb:RXRa (NR concentration 270 nM, RXRa partner concentration 90 nM). In outline: as §1

With ACCGACAGGTGATGAAGGTAACTCAGGCTATCAT, the PBM binding z-score in assay [1] was -0.0834; in assay [2], -0.243; in assay [3], -0.257; in [4] it was -0.498; in assay [5] it was -0.393; in [6], 0.179. The PBM binding z-score was 0.492 in [7]; -0.102 in [8]; -0.173 in assay [9]; -0.00846 in assay [10]; 0.339 in assay [11]; 0.157 in [12]. For the same sequence, the PBM binding z-score in [13] was 0.484; in assay [14], 0.654; in [15], 0.0692; in [16], -0.165; in assay [17], -0.395; in assay [18], 0.291. In addition, the PBM binding z-score in [19] worked out at 0.18; in assay [20], 0.0834.
Turning to CAACCTAGGTCAAAGGTCAAAGTCGAGCCAACCA, the PBM binding z-score was determined as 8.61 in [1]; 7.41 in assay [2]; 5.72 in assay [3]; 7.42 in assay [4]; 3.03 in assay [5]; 7.49 in [6]. In addition, the PBM binding z-score in [7] worked out at 12.5; in assay [8], 10.1; in [9] it was 10.9; in [10], 11.3; in assay [11], 5.72; in assay [12], 7.45. For the same sequence, the PBM binding z-score turned out to be 2.7 in [13]; 1.79 in assay [14]; 4.67 in [15]; 7.39 in assay [16]; 1.35 in [17]; 8.88 in assay [18]. Also, the PBM binding z-score in [19] was 2.65; in assay [20], 5.83.
Regarding ATCGAAAGGTCGTGAGGAGAGTATACAGAAAGGC, the PBM binding z-score in assay [1] was found to be 5.47; in assay [2] it was 4.45; in assay [3], 0.57; in assay [4], 3.32; in assay [5], 1.13; in assay [6], 4.93. Further, the PBM binding z-score in assay [7] was determined as 3.66; in [8], 4.22; in [9], 1.53; in assay [10], 2.94; in [11], 0.395; in [12], 1.64. In addition, the PBM binding z-score in [13] was determined as 1.22; in [14], 1.09; in [15], 2.69; in [16], 3.21; in assay [17] it was 0.666; in [18], 4.09. For the same sequence, the PBM binding z-score was determined as 0.902 in [19] and 3.91 in assay [20].
Turning to CCTGCGAGGTCAATGGTCAGCTAAAGCAGCTCGC, the PBM binding z-score in [1] worked out at 7.26; in assay [2] it was 5.25; in assay [3], 0.691; in assay [4], 4.29; in [5] it was 0.981; in assay [6] it was 5.73. Besides, the PBM binding z-score in assay [7] is 5.75; in assay [8] it was 6.01; in [9], 2.22; in [10] it was 4.25; in assay [11], 3.45; in assay [12], 3.93. In addition, the PBM binding z-score in assay [13] is 1.18; in assay [14] it was -0.453; in assay [15] it was 2.42; in assay [16] it was 4.55; in assay [17] it was 0.99; in [18], 4.6. Further, the PBM binding z-score in assay [19] is 0.55; in assay [20], 5.07.
Regarding GCTTGTAGATCAACGTTAAGAAAGACTAAGCTAA, the PBM binding z-score in assay [1] is -0.519; in [2], -0.395; in assay [3] it was -0.371; in [4] it was -0.448; in assay [5] it was -0.769; in assay [6], -0.124. The PBM binding z-score is 0.13 in assay [7]; -0.0429 in assay [8]; -0.364 in [9]; -0.214 in assay [10]; 1.51 in assay [11]; 0.269 in assay [12]. For the same sequence, the PBM binding z-score was 0.342 in [13]; 0.507 in assay [14]; -0.243 in assay [15]; -0.51 in assay [16]; -0.226 in assay [17]; -0.0818 in [18]. Also, the PBM binding z-score in assay [19] is -0.208; in assay [20], -0.508.
For the sequence GCTAGTTGGCCAGTAAAAGGTCACACACCGGTCG, the PBM binding z-score in [1] amounted to 2.93; in assay [2], 4.16; in [3], 3.87; in [4] it was 4.02; in assay [5], 0.221; in assay [6], 4.29. The PBM binding z-score was 1.91 in assay [7]; 3.48 in [8]; 1.25 in assay [9]; 2.46 in assay [10]; 0.354 in assay [11]; 1.78 in assay [12]. The PBM binding z-score was -0.104 in assay [13]; -0.574 in [14]; 3.08 in assay [15]; 4.62 in assay [16]; 0.59 in [17]; 5.25 in assay [18]. Also, the results for the PBM binding z-score in [19] and in [20] were 0.379 and 4.07, respectively.
Turning to ACAGACGGGTGATGAAGGTAACTCAGGCTATCAT, the PBM binding z-score in [1] was -0.328; in assay [2] it was -0.456; in assay [3] it was -0.165; in assay [4], -0.422; in assay [5], -0.384; in assay [6], -0.198. Also, the PBM binding z-score was 0.613 in [7]; -0.161 in [8]; 0.108 in assay [9]; -0.458 in assay [10]; -0.229 in assay [11]; 0.424 in assay [12]. Besides, the PBM binding z-score in [13] was 0.246; in [14] it was -0.242; in [15] it was -0.329; in [16] it was -0.323; in [17] it was -0.116; in assay [18], -0.078. The PBM binding z-score in [19] is -0.0586; in [20], -0.204.
